Assay results from PubChem BioAssay (NCATS).
Inconclusive results are not listed. Values without a mark were called inactive. The call rests on the fitted dose curve; in most records, active means well fitted inhibition curve with a large enough effect; inconclusive means small, poorly fitted or top-dose-only effect; inactive means flat fitted curve, though single readings scatter.

Each molecule was assayed against Calcium and integrin-binding protein 1 (Homo sapiens) (UniProt Q99828) (assay: Primary qHTS for Identification of Calcium Integrin Binding Protein 1 (CIB1) Competitor (AID 1508620;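 further: GST tagged CIB1 binding a fluorescein labelled alphaIIb integrin peptide tracer; top concentration of the series differs between compounds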)). Conditions: CIB1-GST / FITC-alphaIIb peptide fluorescence polarization; series mostly up to 114 µM; activity change, negative = inhibition: at the top concentration.
Calcium and integrin-binding protein 1 (Homo sapiens), sequence (Q99828 whole entry, looked up): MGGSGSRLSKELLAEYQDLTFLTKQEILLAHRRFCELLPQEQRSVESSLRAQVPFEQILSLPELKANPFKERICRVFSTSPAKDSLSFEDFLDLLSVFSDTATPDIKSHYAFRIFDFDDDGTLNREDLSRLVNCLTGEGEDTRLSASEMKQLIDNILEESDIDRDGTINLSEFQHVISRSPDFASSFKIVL
Procedure, shortened: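 Fluorescence polarization competition: CIB1-GST (1 uM final) preincubated with compound 15 min at room temperature, then FITC-labeled alphaIIb peptide (100 nM final) added for another 15 min. Polarization read at Ex 480/Em 540.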
On the % scale 0 is the no-effect control and ±100 the full control effect.

| Compound | activity change, negative = inhibition |
| --- | --- |
| Cc1cc(C)n2ncc(C(=O)Nc3ccncc3)c2n1 | 3.09% |
| COC(=O)c1ccc(O)c2ncc(N(C)C)cc12 | -18.1% |
| O=C(COC(=O)CNC(=O)c1ccccc1Cl)Nc1cc(C(F)(F)F)ccc1Cl | -1.44% |
| Cc1cc(C)nc(NC(=S)N2CCN(c3ncnc4ccccc34)CC2)c1 | 2.7% |
| O=C(O)c1ccc(O)c2ncc(NC3CCNCC3)cc12 | -4.19% |
| CC(=O)Nc1ccc(S(=O)(=O)Nc2ccc(C)c(C)c2)cc1 | 3.53% |
| COc1cccc(C)c1NC(=O)C(OC(=O)CNC(=O)c1ccccc1)c1ccccc1 (centres undefined) | 3.84% |
| CCN(Cc1sccc1C)c1ncnc2ccc(-c3ccc4c(c3)OCO4)cc12 | 14.2% |
| N#Cc1nc(Nc2cc(F)cc(F)c2)c2ncn(CCCN3CCCC3)c2n1 | 5.67% |
| Cc1ccc(NS(=O)(=O)c2cc3c(cc2C)OCC(=O)N3)cc1C | 3.46% |
| COc1ccc(C2Nc3ccccc3C(=O)N2Cc2ccccc2)cc1COc1ccc(C(N)=O)cc1 (centres undefined) | 3.92% |
| Oc1cc(Nc2cccnc2)cc2cccnc12 | -5.63% |
| COc1cccc(N2C(=O)c3ccccc3C2=O)c1 | 3.32% |
| C/C(=C\c1ccsc1)C1Nc2cccc3cccc(c23)N1 | -2.25% |
| CCCN(C)c1ncnc2ccc(-c3ccc4c(c3)OCO4)cc12 | -0.106% |
| Cc1sc(NC(=O)Cc2ccc3c(c2)OCO3)nc1-c1ccc2c(c1)CCN2C | 10.4% |
| Oc1cc(NCc2ccc(F)cc2)cc2cccnc12 | 1.19% |
| O=C1CCc2cc(S(=O)(=O)Nc3ccccc3-c3ccccc3)ccc2N1 | 1.77% |
| Cc1c(P(=S)(c2ccccc2)c2ccccc2)c2ccccc2n1C(=O)NCc1ccc(F)cc1 | 3.69% |
| CC(C)(C)OC(=O)NCC(=O)NNC(=O)c1cc2ccccc2[nH]1 | -2.65% |

| Compound | activity change, negative = inhibition |
| --- | --- |
| COc1ccc(C(=O)NCC(=O)OC(C(=O)Nc2cc(C(F)(F)F)ccc2Cl)c2ccccc2)cc1OC (centres undefined) | -0.549% |
| O=C1CCCC2=C1C1(CCCC1)N=C(Nc1nc3ccccc3n1Cc1ccccc1)N2 | -17.6% |
| Cc1cc(-c2nnc3n2CCCCC3)c(C)n1-c1ccncc1 | -1.22% |
| COCC1CCCN(C(=O)CC(c2ccc3c(c2)OCO3)c2c(O)cc(OC)cc2OC)C1 (centres undefined) | -3.64% [at 228 µM] |
| O=C(Nc1cccc(-c2nn3c(=O)cc(N4CCNCC4)nc3s2)c1)C1CCNCC1 | -1.07% |
| COc1ccccc1NS(=O)(=O)c1ccc2c(c1)CCC(=O)N2 | 1.28% |
| Cc1ccc(S(=O)(=O)Nc2cccc3ccc[n+](C)c23)cc1 | 3% |
| COc1ccc([S+](=O)([O-])N2CCCN([S+](=O)([O-])c3ccc(OC)c(N)c3)CC2)cc1N | -0.27% |
| COc1ccc(-c2nnc3n2N=C(c2ccc(OC)cc2OC)CS3)cc1 | 0.327% |
| Cc1cc2c(s1)c1cnn(Cc3ccc(SC(F)(F)F)cc3)c(=O)c1n2C | -0.619% |
| CC(=O)N1CCN(c2ccc(NCc3ccco3)cc2)CC1 | -12% |
| Cc1ccc2nc3sc(C(=O)N4CCCCC4)cc3cc2c1 | 0.836% |
| Cc1sc(NC(=O)Cc2ccc3c(c2)OCO3)nc1-c1ccc2c(c1)CCN2C(=O)c1ccccc1C(F)(F)F | 8.96% |
| CC(=O)Nc1sc2c(c1-c1ccc3nonc3c1)CCNC2 | -3.99% |
| COc1ccc(C2Nc3ccccc3C(=O)N2Cc2ccco2)cc1COc1cccc(NC(C)=O)c1 (centres undefined) | 3.91% |
| COc1ccc2nc(-c3ccc(N(C)C)cc3)sc2c1 | 1.67% |
| CC(C)c1ccccc1-c1nc(NCc2ccc(-c3cccnc3)cc2)c2[nH]cnc2n1 | -3.36% |
| O=C(CNC(=O)c1ccc2cc[nH]c2c1)OC(C(=O)Nc1cc(C(F)(F)F)ccc1Cl)c1ccccc1 (centres undefined) | 0.106% |
| NC(=O)C1CCN(c2ncc(-c3ccc4c(c3)OCCO4)s2)CC1 | 1.43% |
